Inconclusive results are not listed. Unmarked numbers belong to inactive results. Calls follow the shape of the dose curve; as a rule, active = well fitted curve in the direction sought with a large enough effect; inconclusive = small, poorly fitted or top-dose-only effect, or another doubt; inactive = no such curve, though single readings can be large; an effect the other way counts as inactive or inconclusive.
biological target: Aldehyde dehydrogenase, mitochondrial (Homo sapiens) (UniProt P05091); experiment: qHTS for Inhibitors of the Aldehyde Dehydrogenase Family (ALDH2) Primary screen (AID 2061308); settings: ALDH2 enzyme inhibition qHTS, 1536-well; series mostly up to 56 µM; activity change, negative = inhibition: at the top concentration;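 also: plate controls were vehicle for no effect and reference inhibitor for full effect; nearly all actives have a fitted effect of over 55% in size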

SMILES	activity change, negative = inhibition
CC1(C)CC[C@]2(C(=O)O)CC[C@]3(C)C(=CCC4[C@@]5(C)CC[C@H](O[C@@H]6O[C@H](C(=O)O)[C@@H](O[C@@H]7OC[C@@H](O)[C@H](O)[C@H]7O)[C@H](O)[C@H]6O)C(C)(C)C5CC[C@]43C)C2C1O (some centres not stated)	-4.71% [at 16.9 µM]
CCCC(CCC)C(=O)NCc1ccc2c(cnn2-c2ccccc2OC)c1	-9.97%
CO[C@@]12CC3[C@@H]([C@@H](O)[C@@H](OC(C)=O)C4[C@](C)(COC(C)=O)CCC[C@]34C)[C@@H](C)C1=CC(=O)O2 (some centres not stated)	20% [at 28 µM]
C=C(C(=O)O)C1CC2=C(C)C(=O)CC2C(C)CC1O (configuration not stated)	8.32%
CC(=O)O[C@H]1[C@H](O[C@H]2[C@@H]3C=CO[C@@H](O[C@@H]4O[C@H](CO)[C@@H](O)[C@H](O)[C@H]4O)[C@@H]3[C@@]3(CO)O[C@@H]23)O[C@@H](C)[C@H](OC(=O)/C=C/c2ccccc2)[C@H]1OC(=O)/C=C/c1ccccc1	3.52% [at 16.9 µM]
Cc1cc(O)cc2c1O[C@](C)(CCC[C@H](C)CCC[C@H](C)CCCC(C)C)CC2	-7.6%
C=C1CCc2occ(C)c2[C@H]2[C@H]1[C@@]13O[C@@]1(C[C@@H](C)[C@H]3OC(C)=O)[C@H]1O[C@@]21C	8.54%
COC(=O)Cn1nc(-c2cccc(OC)c2)c2ccccc21	8.27%
CCCCCc1ccc(/C=C/C(=O)Nc2cc(Cl)ccc2C(=O)O)cc1	-4.93%
COc1ccc(Oc2c(Cl)cnn(C3c4ccccc4-c4ccccc43)c2=O)cc1	-16.3%
Nc1ccc(-n2nc(C(F)(F)F)cc2C(F)(F)F)cc1	6.6%
CC12CC(O)C(O)C=C1c1cc(O)cc(O)c1C(=O)O2 (configuration not stated)	-12.6%
O=C(NCC(O)CO)c1ccncc1Nc1ccc(I)cc1F (configuration not stated)	6.6%
COc1c2c(c(C)c3c1C(=O)OC3)OC1(C)CC(O)C34OC(OC)(OC3(C)C)C(O)CC4(C)C1C2 (configuration not stated)	-0.944% [at 28 µM]
O=C(NOC[C@H](O)CO)c1ccc(F)c(F)c1Nc1ccc(I)cc1F	6.77%
CC1(C)CC[C@]2(C(=O)O[C@@H]3O[C@H](CO)[C@@H](O)[C@H](O)[C@H]3O)CC[C@]3(C)C(=CCC4[C@@]5(C)C[C@@H](O)[C@H](O)C(CO)(CO)C5CC[C@]43C)C2[C@@H]1O (some centres not stated)	24.2% [at 16.9 µM]
C=C1C(=O)OC2/C=C(\CO)CC/C=C(\C=O)C(OC)C(OC(=O)C(C)CC)C12 (configuration not stated)	0.114% [at 28 µM]

biological target: Retinaldehyde dehydrogenase 3 (Homo sapiens) (UniProt P47895); experiment: qHTS for Inhibitors of the Aldehyde Dehydrogenase Family (ALDH1A3) Primary screen (AID 2061315); settings: ALDH inhibition qHTS; series mostly up to 56 µM; activity change, negative = inhibition: at the top concentration;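 also: plate controls were DMSO vehicle for no effect and reference inhibitor for full effect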

SMILES	activity change, negative = inhibition
C=C1C(=O)O[C@@H]2/C=C(\CO)CC/C=C(/C=O)C[C@H](O)[C@@H]12	-19.6%
CC1CCCC(O)CC(=O)c2c(O)cc(O)cc2CC(=O)O1 (configuration not stated)	-11.1%
O=C(c1ccc(OC(F)F)c(C#Cc2ccccn2)c1)N1Cc2cccnc2C1	-11.2%
Cc1ccc(C2(COC(=O)C(C)C)CO2)c(OC(=O)C(C)C)c1 (configuration not stated)	-2.08%
C[C@@H]1C(=O)O[C@H]2[C@H](O)C34[C@H]5C[C@@H](C(C)(C)C)C36[C@@H](OC(=O)[C@@H]6O)O[C@@]4(C(=O)O5)[C@@]12O (some centres not stated)	-0.521% [at 28 µM]
NC1CCC(Nc2cc(-c3cccc(NCc4cccc(F)c4)n3)c(Cl)cn2)CC1 (configuration not stated)	17.7%
COc1cc(C(=O)OC[C@H]2O[C@H](O[C@@]3(CO)O[C@@H](CO)[C@H](O)[C@H]3O)[C@H](O)[C@@H](O)[C@@H]2O)ccc1O	1.82% [at 28 µM]
CC1=CC(=O)[C@H]2C(C)(C)CCC[C@]2(C)[C@@]1(O)CO	-11.3%
C=C1C[C@]23C[C@H]1CC[C@H]2[C@]1(C)CCC[C@@](C)(C(=O)O)[C@H]1[C@@H]3C(=O)O	7.39%
C[C@@H]1CCC2C(C)(C)[C@H](O)[C@H](O)C[C@]2(C)[C@@]12Cc1c(O)cc3c(c1O2)CN(CCCC(=O)O)C3=O (some centres not stated)	2% [at 28 µM]
CC(=O)OC1CC(C(C)(C)O)OC2CCC3(C)OC4=C(C(=O)C=C5C(C)C(OC(C)=O)C6(C)C(C)OC546)C(O)C3C12C (configuration not stated)	-1.1% [at 16.9 µM]
CC(=O)OC1CC(O)(C(C)C)C2C(OC(=O)c3ccc(O)cc3)C=C(C)C(=O)CC12C (configuration not stated)	-8.66% [at 28 µM]
CC(C)C[C@@H]1NC(=O)[C@@H]2C[C@@]34C[C@@H]5[C@@]6(C)CCCC(C)(C)C6CC[C@@]5(C)N(c5ccccc53)[C@H]4N2C1=O (some centres not stated)	0.0356% [at 28 µM]
CC1CCC2(C)C(CC(O)C(O)C23CO3)C1(C)CCC1=CC(O)OC1=O (configuration not stated)	-0.273%
Nc1nc2c(s1)CCN(Cc1ccc(Cl)cc1)CC2	2.83%
C#C[C@]1(OC(C)=O)CC[C@H]2[C@@H]3CCC4=C[C@@H](OC(C)=O)CC[C@@H]4[C@H]3CC[C@@]21C	2.45%
CO[C@@H]1[C@]2(O)C(=O)N3/C=C\C(C)(C)c4[nH]c5ccccc5c4/C=C\3C(=O)N2[C@]23[C@H](CO)C(C)(C)N2c2ccccc2[C@]13O	-3.47% [at 28 µM]
C/C=C/C=C/C(O)=C1\C(O)=C(C)C(=O)[C@@]2(C)OC(=O)[C@@](C)(NC(=O)/C=C/C(=O)O)[C@@H]12	13.2% [at 28 µM]
C=C[C@H]1[C@H](O[C@@H]2O[C@H](CO)[C@@H](O)[C@H](O)[C@H]2O)OC=C(C(=O)OC)[C@H]1CC=O	7.71%
C=C1C(=O)O[C@@H]2CC(C)=C([C@@H](C)CCCOC(C)=O)[C@@H](O)[C@H]12	-17.2%

SMILES	activity change, negative = inhibition
COc1cc2c(cc1OC)N1C(=O)C[C@@]34C=CC[N@+]5([O-])CC[C@H]2[C@H](CC3)[C@@]145	-9.65%
Nc1ccc(S(=O)(=O)Nc2nccs2)cc1	-17.2%
CC(C)/C=C1\NC(=O)C(C(C)C)n2c1nc1c(c2=O)C=CC=CO1 (configuration not stated)	7.3%
CC1(C)CC[C@]2(C(=O)O)CC[C@]3(C)C(=CCC4[C@@]5(C)CC[C@H](O[C@@H]6O[C@H](C(=O)O)[C@@H](O[C@@H]7OC[C@@H](O)[C@H](O)[C@H]7O)[C@H](O)[C@H]6O)C(C)(C)C5CC[C@]43C)C2C1O (some centres not stated)	3.65% [at 16.9 µM]
CCCC(CCC)C(=O)NCc1ccc2c(cnn2-c2ccccc2OC)c1	-12.2%
CO[C@@]12CC3[C@@H]([C@@H](O)[C@@H](OC(C)=O)C4[C@](C)(COC(C)=O)CCC[C@]34C)[C@@H](C)C1=CC(=O)O2 (some centres not stated)	4.25% [at 28 µM]
C=C(C(=O)O)C1CC2=C(C)C(=O)CC2C(C)CC1O (configuration not stated)	-13.9%
CC(=O)O[C@H]1[C@H](O[C@H]2[C@@H]3C=CO[C@@H](O[C@@H]4O[C@H](CO)[C@@H](O)[C@H](O)[C@H]4O)[C@@H]3[C@@]3(CO)O[C@@H]23)O[C@@H](C)[C@H](OC(=O)/C=C/c2ccccc2)[C@H]1OC(=O)/C=C/c1ccccc1	11% [at 16.9 µM]
Cc1cc(O)cc2c1O[C@](C)(CCC[C@H](C)CCC[C@H](C)CCCC(C)C)CC2	6.42%
C=C1CCc2occ(C)c2[C@H]2[C@H]1[C@@]13O[C@@]1(C[C@@H](C)[C@H]3OC(C)=O)[C@H]1O[C@@]21C	-0.177%
COC(=O)Cn1nc(-c2cccc(OC)c2)c2ccccc21	-6.8%
CCCCCc1ccc(/C=C/C(=O)Nc2cc(Cl)ccc2C(=O)O)cc1	-12.4%
COc1ccc(Oc2c(Cl)cnn(C3c4ccccc4-c4ccccc43)c2=O)cc1	-1.45%
Nc1ccc(-n2nc(C(F)(F)F)cc2C(F)(F)F)cc1	0.317%
CC12CC(O)C(O)C=C1c1cc(O)cc(O)c1C(=O)O2 (configuration not stated)	-26.5%
O=C(NCC(O)CO)c1ccncc1Nc1ccc(I)cc1F (configuration not stated)	0.221%
COc1c2c(c(C)c3c1C(=O)OC3)OC1(C)CC(O)C34OC(OC)(OC3(C)C)C(O)CC4(C)C1C2 (configuration not stated)	-0.806% [at 28 µM]
O=C(NOC[C@H](O)CO)c1ccc(F)c(F)c1Nc1ccc(I)cc1F	-3.94%
CC1(C)CC[C@]2(C(=O)O[C@@H]3O[C@H](CO)[C@@H](O)[C@H](O)[C@H]3O)CC[C@]3(C)C(=CCC4[C@@]5(C)C[C@@H](O)[C@H](O)C(CO)(CO)C5CC[C@]43C)C2[C@@H]1O (some centres not stated)	9.32% [at 16.9 µM]
C=C1C(=O)OC2/C=C(\CO)CC/C=C(\C=O)C(OC)C(OC(=O)C(C)CC)C12 (configuration not stated)	-27.3% [at 28 µM]

Reference: PubChem BioAssay (NCATS)
